Structures are written as SMILES. The campaign covered roughly 330,000 compounds. About 560 (0.17%) were called active. Not shown: some 1% with an inconclusive outcome. Calls come from the whole dose curve; as a rule, active = well fitted inhibition curve with a large enough effect; inconclusive = small, poorly fitted or top-dose-only effect, or effect the other way; inactive = flat fitted curve, though single readings scatter. Only a selection was taken, and actives are over-represented in it overall.
Potency is the fitted concentration of half-maximal effect.

Sequence of ATP-dependent 6-phosphofructokinase (Trypanosoma brucei brucei) (O15648 whole entry, looked up): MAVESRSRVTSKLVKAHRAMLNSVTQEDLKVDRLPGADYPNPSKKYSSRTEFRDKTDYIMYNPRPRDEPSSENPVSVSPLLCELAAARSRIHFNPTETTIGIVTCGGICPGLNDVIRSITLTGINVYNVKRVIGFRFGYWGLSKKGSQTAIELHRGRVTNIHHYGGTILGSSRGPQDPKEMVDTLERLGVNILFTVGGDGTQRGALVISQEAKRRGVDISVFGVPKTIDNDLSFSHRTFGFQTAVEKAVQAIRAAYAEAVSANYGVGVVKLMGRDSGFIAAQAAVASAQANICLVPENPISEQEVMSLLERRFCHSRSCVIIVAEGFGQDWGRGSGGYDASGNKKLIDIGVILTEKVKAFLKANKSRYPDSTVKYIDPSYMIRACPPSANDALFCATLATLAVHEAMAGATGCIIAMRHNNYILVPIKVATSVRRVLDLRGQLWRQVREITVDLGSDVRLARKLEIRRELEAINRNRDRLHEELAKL

The test has as its target ATP-dependent 6-phosphofructokinase (Trypanosoma brucei brucei) (UniProt O15648). Nature of the test: qHTS Assay to Find Inhibitors of T. brucei phosphofructokinase. Note: nearly all actives have a fitted effect of over 60% in size. The conditions noted are these: T. brucei PFK, ADP-Glo luminescence; series mostly up to 57.5 µM; activity, negative = inhibition: at the top concentration. The source says: NIH Molecular Libraries Probe Production Network [MLPCN] NIH Chemical Genomics Center [NCGC] Grant: 1 R03 MH092153-01 PI Name: Malcolm Walkinshaw, University of Edinburgh NCGC Assay Overview: Various species of the protozoan family Trypanosomatidae are responsible for a range of serious human diseases in tropical and subtropical areas of the world. […] Many of the disorders caused by trypanosomatids are fatal if left untreated, but most currently used drugs are inefficient and toxic. […] Oxidative metabolism involving the mitochondrial tricarboxylic acid cycle and oxidative phosphorylation are repressed in these parasites, and recent RNA interference (RNAi) experiments have shown that even partial depletion of certain individual glycolytic enzymes can lead to the death of cultured parasites. One such glycolytic enzyme, phosphofructokinase (PFK), catalyzes the formation of fructose-1,6-bisphosphate (F1,6BP) and ADP from fructose-6-phosphate (F6P) and ATP, and in many metabolic circumstances makes an important contribution to the control of flux through the glycolytic pathway. As a specific glycolytic target, PFK is particularly attractive as it catalyzes the first irreversible step in glycolysis, and structural and kinetic studies have shown very substantial and essential differences from corresponding host enzymes, allowing for the discovery of parasite-selective inhibitors. The goal of this screen is to find small-molecule inhibitors of T. brucei PFK using a biochemical assay that measures PFK activity as a function of ADP production. A luminescence-based assay for T. brucei PFK activity has been developed which uses luciferase to detect production of ADP. Traditional luciferase-based nucleotide detection reagents rely on ATP production as a direct substrate for the luciferase reaction; however, PFK catalyzes the transfer of a phosphate from ATP to F6P, resulting in the net depletion of ATP. To directly measure the ADP product of the PFK reaction, we used the ADP-Glo detection kit (Promega), which utilizes two separate reactions to 1) deplete all remaining uncatalyzed ATP and 2) convert all remaining ADP to ATP, which is then detected through a traditional luciferase-coupled reaction. Compounds were screened as a concentration-titration series that ranged from 57 uM to 0.7 nM.
NCGC Assay Protocol Summary: NCGC Assay Protocol Summary: Substrate buffer was dispensed into white, solid 1536-well plates at 3uL/well in 0.1M triethanolamine (TEA) buffer, pH 8.0, containing final concentrations of 5 mM MgCl2, 0.01% Tween20, 0.5 mM fructose-6-phosphate (F6P) and 0.1mM ATP. Then, 23 nL of compounds or DMSO were delivered to each well using a pin tool. One uL T. brucei PFK (0.1M TEA, 0.01% Tween20, 0.1% bovine serum albumin (BSA) and 1.25nM PFK, final concentrations) was then dispensed, and plates were incubated at room temperature for 45 min. The luminescent detection reagent, ADP-Glo (Promega), was then added in two steps: the first reagent, ADP-Glo (which converts remaining uncatalyzed ATP), was added at 2.5uL/well and incubated for ten minutes at room temperature, and the second component, Kinase Detection reagent (which converts ADP to ATP as a substrate for luciferase-based luminescence), was added immediately after at 5uL/well, followed by one final ten minute room temperature incubation. The plates were measured on a ViewLux plate reader for luminescent signal using a clear filter with a one second exposure. The %Activity was determined from the corrected luminescence values. As no specific T. brucei PFK inhibitors have been identified in the literature, 1x (1.25nM) and 0x PFK enzyme controls (untreated) were included to normalize %Activity of identified inhibitors; 0x enzyme values corresponded to 100%Activity (full inhibition), while 1x PFK enzyme values were used to normalize 0%Activity (no inhibition). Concentration-response curves were fitted to the signals arising from the resulting luminescence. […]
Take `Cn1nnnc1NCc1ccc(Cl)c(Cl)c1`: the Potency was 10.7 µM (active).

With `CCOC(=O)C1SC2(C(F)(F)C(F)F)CC1(O)c1c(c(OC)c3occc3c1OC)O2` (stereo not given), the “activity, negative = inhibition” value is 0.275% (inactive).

As to `CCOP(=S)(OCC)C(O)CCCCCn1c(=O)c(F)cn(C2CCCO2)c1=O` (stereo not given), the “activity, negative = inhibition” value is -1.99% (inactive).

`CC(Cc1cccs1)NCc1ccc(Cl)cc1` (stereo not given): the “activity, negative = inhibition” value is -2.43% (inactive).

As for `COc1ccc(CCn2c(O)c(C=NCCCn3ccnc3)c(=O)[nH]c2=O)cc1OC`, the “activity, negative = inhibition” value was 7.53% (inactive).

For the compound `O=C(Cc1ccc([N+](=O)[O-])cc1)N/N=C/c1ccco1`, the Potency is 19 µM (active).

For `OC(Cn1c2ccccc2c2ccccc21)C[n+]1ccccc1` (stereo not given), the “activity, negative = inhibition” value is -2.56% (inactive).

`Cc1ccc(-n2c(-c3ccc([N+](=O)[O-])cc3)nc3ccccc3c2=O)cc1`: the “activity, negative = inhibition” value is 6.06% (inactive).

In the case of `CCCCCCN=C(CC)c1c(O)n(CCCC)c(=O)[nH]c1=O`, the “activity, negative = inhibition” value was -1.16% (inactive).

For the compound `O=C1/C(=C\c2ccc3c(c2)OCO3)N2CCC1CC2`, the “activity, negative = inhibition” value was -7.68% (inactive).

For the origin of these results see PubChem BioAssay AID485367 (National Center for Advancing Translational Sciences (NCATS), 2010).
